Where “and” joins values, the source holds several entries; their conditions need not be identical. Equal entries are not always repeated. In all, about 190,000 compounds went through this assay and about 6,900 (3.6%) were called active. The entries come from a sample that favours actives as a whole. A number with no mark means an inactive call. Cut-off read from the data, not from the text of the source: active = inhibition above about 50%; inactive = the rest.

In this experiment the target is Huntingtin (Homo sapiens) (UniProt P42858). The experiment in a line: mutant huntingtin-calmodulin interaction inhibitors – biochemical, AlphaScreen, primary screen (AID 1671202).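 Note: 0% = both proteins with DMSO and 100% = one protein alone.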 To be noted: AlphaScreen His-mHTT/GST-CaM binding, luminescence; at 15 µM, active compounds read high. (In general: Bead proximity is the source of the signal in Alpha formats.)
Sequence of Huntingtin (Homo sapiens) (P42858 whole entry, looked up, stated change not applied): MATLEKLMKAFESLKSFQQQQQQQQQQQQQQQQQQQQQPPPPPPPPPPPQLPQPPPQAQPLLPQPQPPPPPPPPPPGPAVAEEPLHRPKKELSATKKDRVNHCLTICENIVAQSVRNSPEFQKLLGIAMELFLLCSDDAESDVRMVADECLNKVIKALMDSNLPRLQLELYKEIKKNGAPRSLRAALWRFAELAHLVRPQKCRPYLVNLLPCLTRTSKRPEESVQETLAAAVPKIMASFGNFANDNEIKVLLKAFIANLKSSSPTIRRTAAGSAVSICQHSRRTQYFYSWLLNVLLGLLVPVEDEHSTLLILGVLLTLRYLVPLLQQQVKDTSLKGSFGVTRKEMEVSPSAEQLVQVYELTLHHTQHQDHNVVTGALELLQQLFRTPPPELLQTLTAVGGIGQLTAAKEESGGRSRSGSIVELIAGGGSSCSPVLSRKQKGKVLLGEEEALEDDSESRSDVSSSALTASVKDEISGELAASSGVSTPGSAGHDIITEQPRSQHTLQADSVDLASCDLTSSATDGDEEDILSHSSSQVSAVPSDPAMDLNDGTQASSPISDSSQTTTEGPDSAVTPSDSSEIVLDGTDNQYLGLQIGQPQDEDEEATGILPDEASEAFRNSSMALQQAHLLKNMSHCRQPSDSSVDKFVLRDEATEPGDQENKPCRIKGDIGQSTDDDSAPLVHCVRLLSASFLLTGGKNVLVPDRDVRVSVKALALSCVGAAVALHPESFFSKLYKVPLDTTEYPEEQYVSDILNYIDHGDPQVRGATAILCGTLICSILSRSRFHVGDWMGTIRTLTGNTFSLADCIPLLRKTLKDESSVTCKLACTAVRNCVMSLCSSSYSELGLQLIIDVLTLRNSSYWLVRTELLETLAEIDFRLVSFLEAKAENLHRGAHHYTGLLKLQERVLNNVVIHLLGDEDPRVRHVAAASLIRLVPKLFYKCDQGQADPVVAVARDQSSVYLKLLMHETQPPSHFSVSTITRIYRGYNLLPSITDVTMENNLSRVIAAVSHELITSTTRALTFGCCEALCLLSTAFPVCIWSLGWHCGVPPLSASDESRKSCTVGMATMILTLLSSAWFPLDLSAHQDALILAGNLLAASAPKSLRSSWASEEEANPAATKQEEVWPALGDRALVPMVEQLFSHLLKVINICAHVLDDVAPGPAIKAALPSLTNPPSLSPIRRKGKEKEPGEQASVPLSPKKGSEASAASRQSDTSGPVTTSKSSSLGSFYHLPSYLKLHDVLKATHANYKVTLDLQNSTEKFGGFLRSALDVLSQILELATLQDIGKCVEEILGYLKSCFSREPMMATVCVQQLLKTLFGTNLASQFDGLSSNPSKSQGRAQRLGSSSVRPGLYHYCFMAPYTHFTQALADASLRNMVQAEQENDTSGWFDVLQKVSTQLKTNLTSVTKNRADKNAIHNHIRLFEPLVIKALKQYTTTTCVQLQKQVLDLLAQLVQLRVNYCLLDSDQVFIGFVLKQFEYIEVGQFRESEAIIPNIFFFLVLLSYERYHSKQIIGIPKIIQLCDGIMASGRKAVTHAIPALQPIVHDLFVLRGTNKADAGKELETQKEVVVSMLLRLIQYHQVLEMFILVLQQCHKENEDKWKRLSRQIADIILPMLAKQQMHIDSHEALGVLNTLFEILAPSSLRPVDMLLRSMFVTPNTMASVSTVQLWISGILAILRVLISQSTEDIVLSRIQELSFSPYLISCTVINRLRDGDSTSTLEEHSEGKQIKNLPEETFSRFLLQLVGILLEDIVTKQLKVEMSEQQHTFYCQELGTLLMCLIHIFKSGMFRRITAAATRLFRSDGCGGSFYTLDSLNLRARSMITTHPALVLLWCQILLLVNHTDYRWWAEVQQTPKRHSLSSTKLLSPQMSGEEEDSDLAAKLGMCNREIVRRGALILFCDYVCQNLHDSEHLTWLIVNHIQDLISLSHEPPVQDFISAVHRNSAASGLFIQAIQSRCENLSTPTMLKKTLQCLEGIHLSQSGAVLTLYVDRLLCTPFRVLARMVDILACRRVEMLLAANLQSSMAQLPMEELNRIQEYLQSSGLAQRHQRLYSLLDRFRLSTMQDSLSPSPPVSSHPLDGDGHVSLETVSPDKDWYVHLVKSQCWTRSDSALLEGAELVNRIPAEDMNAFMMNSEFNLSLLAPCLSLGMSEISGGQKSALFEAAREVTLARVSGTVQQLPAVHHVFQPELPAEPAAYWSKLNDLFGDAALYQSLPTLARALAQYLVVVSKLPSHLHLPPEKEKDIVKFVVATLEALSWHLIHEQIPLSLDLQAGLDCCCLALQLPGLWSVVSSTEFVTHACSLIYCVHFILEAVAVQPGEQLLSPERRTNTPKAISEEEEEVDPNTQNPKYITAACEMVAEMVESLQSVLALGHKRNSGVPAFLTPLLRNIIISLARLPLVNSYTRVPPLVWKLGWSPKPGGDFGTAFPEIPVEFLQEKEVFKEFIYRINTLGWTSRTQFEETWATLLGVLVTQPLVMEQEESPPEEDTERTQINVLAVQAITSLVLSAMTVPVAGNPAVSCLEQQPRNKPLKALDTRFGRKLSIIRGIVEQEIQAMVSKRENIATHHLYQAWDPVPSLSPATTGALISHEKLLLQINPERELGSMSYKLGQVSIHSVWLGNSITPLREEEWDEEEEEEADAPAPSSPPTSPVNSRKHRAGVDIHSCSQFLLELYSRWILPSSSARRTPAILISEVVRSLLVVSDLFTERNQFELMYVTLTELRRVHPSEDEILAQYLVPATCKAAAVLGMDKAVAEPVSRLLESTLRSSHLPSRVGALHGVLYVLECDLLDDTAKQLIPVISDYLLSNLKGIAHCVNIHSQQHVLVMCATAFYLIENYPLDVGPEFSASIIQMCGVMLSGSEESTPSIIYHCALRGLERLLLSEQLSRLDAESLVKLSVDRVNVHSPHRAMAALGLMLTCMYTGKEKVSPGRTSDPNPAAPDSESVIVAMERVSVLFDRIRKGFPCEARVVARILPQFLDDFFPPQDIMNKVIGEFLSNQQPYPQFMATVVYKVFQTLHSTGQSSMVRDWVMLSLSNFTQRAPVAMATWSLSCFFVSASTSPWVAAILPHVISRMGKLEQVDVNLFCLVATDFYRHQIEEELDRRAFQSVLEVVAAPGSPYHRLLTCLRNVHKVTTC
With `COc1ccc(CNC(=O)C2CC(=O)N(c3ccc(OCc4ccc(F)cc4)cc3)C2)cc1` (configuration not stated), the inhibition (usually the change of the read-out against control, counted positive when it falls) was -13.8%. Regarding `COc1ccc(NC(=O)N2CCc3[nH]cnc3C2c2ccccc2)cc1OC` (configuration not stated), the inhibition is 3.67%. Next, `COc1ccc(C(=O)COc2ccc3c(c2)OC(=Cc2cc(OC)c(OC)c(OC)c2)C3=O)cc1`: 2.6%; `O=C(c1ccc(F)cc1)N1CCC(c2nc(-c3ccccc3)n[nH]2)CC1`: 12.2%; `COCCCNC(=O)C1(C)CCC(=O)N1Cc1ccc(C)cc1` (configuration not stated): 3.12%. In the case of `O=C(Nc1ccc2c(c1)OCCO2)C1CCc2sc(C(=O)N3CCCC3)cc2C1` (configuration not stated), the inhibition is 12.3%.

For `CCN=C1SC(C(=O)Nc2ccc(Cl)cc2)CC(=O)N1CC` (configuration not stated), the inhibition was 7%. For `CC(=O)c1cccc(-c2ccc(CN3C(CC(C)C)C(=O)N(Cc4cn(CC5CCCCC5)nn4)CCS3(=O)=O)cc2)c1` (configuration not stated), the inhibition is 22.9%.

As to `Cc1cccc(NS(=O)(=O)c2ccc3[nH]c4c(c3c2)CCCC4)c1`, the inhibition was 98.9% (active). With `COc1cc(C(CCN2CCN(c3ccccc3)CC2)c2c(OC)cc(OC)c3ccc(=O)oc23)cc(OC)c1OC` (configuration not stated), the inhibition was 89.6% (active). Take `N#C/C(=C\C=C\c1ccccc1)c1nc2ccccc2[nH]1`: the inhibition is 75% (active) and 58% (active). `CCOc1ccc(S(=O)(=O)N=C2C=C(Nc3ccc(C)cc3)C(=O)c3ccccc32)cc1`: the inhibition was 93% (active). Regarding `O=C(c1ccco1)N1CCCC(c2nncn2-c2ccccc2)C1` (configuration not stated), the inhibition was 8.27%. Take `CCOc1ccc(CN2C(=O)CCC2(C)C(=O)NC2CCCC(C)C2C)cc1` (configuration not stated): the inhibition was -9%. For the molecule `Oc1c(C(Nc2ccccn2)c2ccncc2)ccc2cccnc12` (configuration not stated), the inhibition is 100% (active). For `CCc1ccccc1NC(=O)NCCNc1cc(-n2nc(C)cc2C)nc(C)n1`, the inhibition is -5.7%. Turning to `C=CCn1c(-c2ccccc2)csc1=Nc1ccc(O)cc1`, the inhibition was 69% (active).

Consider `CCc1ccc(NC(=O)CN2C(=O)C(c3ccccc3)=NC23CCCCC3)cc1`, for which the inhibition was -7.57%.

On to `N#CC1=C(N)Oc2n[nH]c(-c3ccccc3)c2C1c1ccc(F)c(Br)c1` (configuration not stated), for which the inhibition is 20%. As for `CCCn1cnnc1C1CCCCN1C(=O)c1ccncc1` (configuration not stated), the inhibition was -3.5%. For the molecule `COc1ccccc1N1CCN(C(=O)c2cc(-c3ccc(Cl)c(Cl)c3)on2)CC1`, the inhibition was -3%. Next, `CNC(=O)N1CCCC(c2cccc(C(=O)NCc3ccccc3C(F)(F)F)c2)C1` (configuration not stated): -2.02%; `COc1cccc(C(=O)N2CCC(Oc3nc4c(C)ccc(C)c4s3)CC2)c1OC`: 64.4% (active). Regarding `COc1ccc(N2C(=O)C3CCCN3C2c2cc(OC)c(OC)cc2OC)cc1` (configuration not stated), the inhibition is -4.26%. For the molecule `CC(=O)NC1CCN(c2ccccc2C(=O)N(C)C2CCCCC2)CC1`, the inhibition was 11.4%.

For the molecule `O=C(NCc1ccccc1F)c1cc2n(n1)CCCC2`, the inhibition was -5.1%.

Turning to `Cc1ccc(SCC(=O)N2CCN(C)CC2)cc1`, the inhibition is 0.5%. As for `Cc1csc(-c2ccc(CNC(=O)c3ccnn3C)cc2)n1`, the inhibition was -3.6%. As to `CCCCOc1ccc(/C=C(\C#N)c2nc3ccccc3[nH]2)cc1`, the inhibition is -1%. For `O=C(Cc1ccccc1)Nc1ccc(C(=O)Nc2ccc(Cl)cc2Cl)cc1`, the inhibition was -3.3%. Turning to `CCOCCCNC(=O)N1CCc2cn(C)c3cccc(c23)C1`, the inhibition was 4.99%.

Consider `O=C(Nc1ccc(N2CCN(C3CCCC3)C2=O)nc1)c1cc(F)cc(F)c1`, for which the inhibition was -7.5%. Regarding `O=C(Nc1cc(F)ccc1F)C(c1ccccc1)n1cccc1` (configuration not stated), the inhibition is 42.3%. For the molecule `O=C(Nc1ccc(Cl)cc1)c1cc2n(n1)C(C(F)(F)F)CC(c1cccs1)N2` (configuration not stated), the inhibition is -2%. Consider `CCOC1CCc2oc(-c3ccsc3)c(C#CC(C)(C)O)c21` (configuration not stated), for which the inhibition was 11.3%.

Consider `COC(C(=O)Nc1ccc(C(C)=O)cc1)c1ccccc1` (configuration not stated), for which the inhibition is -1.7%.

As for `COc1cc(Cl)ccc1C(=O)N1CCC(c2nc(CCNC(C)=O)cs2)CC1`, the inhibition is 5.03%. Next, `CC(C)NC(=O)N1CCCC(c2cccc(C(=O)NCc3ccc(Cl)cc3)c2)C1` (configuration not stated): 2.21%; `N#CC1=C(N)Oc2c(c(=O)[nH]c3ccccc23)C1c1cccs1` (configuration not stated): 8%. In the case of `Cc1ccccc1COc1cccc(/C=C2\C(=O)NN(c3ccccc3)C2=O)c1`, the inhibition was 7%. Take `COc1ccc(-c2cc3nc4c(c(=O)n3[nH]2)CCN(C(=O)c2ccccc2C)C4)cc1`: the inhibition was 65.3% (active). For the molecule `CC1CC(C)CN(S(=O)(=O)c2ccc(C(=O)Nc3nc(-c4ccccn4)cs3)cc2)C1` (configuration not stated), the inhibition was 17%. For `CCOc1ccccc1Oc1c(C)oc2c(CN(CC)CC)c(O)ccc2c1=O` the value was 3.7%; for `COCCN1C(=O)c2ccccc2C(C(=O)NCC2CCCO2)C1c1ccc(F)cc1` (configuration not stated), 0%; for `COc1cccc(CN2CCN(C/C=C/c3ccccc3)CC2)c1OC`, 6.9%. With `CC(=O)c1nc2sc(C)c(C)c2[nH]1`, the inhibition is -3.74%. For the molecule `O=c1[nH]c(C=C2C=Nc3ccc(Br)cc32)c(O)n1Cc1ccc(Br)cc1`, the inhibition is 93% (active). For the molecule `Fc1ccc(CSc2nnnn2-c2ccc3c(c2)OCO3)cc1`, the inhibition was -29%. Consider `Cc1cccc(C(=O)N2CCN(c3nc4ccccc4n(CC(C)C)c3=O)CC2)c1`, for which the inhibition is -13.3%. As to `COc1ccc(-c2cc(C(F)(F)F)n3nc(C(=O)N4CCC(C)CC4)cc3n2)cc1OC`, the inhibition is 4%. Consider `Cc1cccc(-n2nc3c(c2NC(=O)c2cccc(Cl)c2)CS(=O)(=O)C3)c1C`, for which the inhibition is 16%. As to `Cc1ccccc1OCC(=O)Nc1nnc(C2CC(=O)N(c3ccccc3)C2)o1` (configuration not stated), the inhibition was -0.23%. Next, `O=C1Nc2ccccc2Oc2cc([N+](=O)[O-])cc(Oc3ccccc3Br)c21`: 32%; `O=C1CC[C@@H]2CC3(C[C@@H]4CCN1[C@H]24)Nc1cc([N+](=O)[O-])ccc1NC3=NC1CCCCC1` (some centres not stated): 57.5% (active).

In the case of `O=C(C1CCCN(Cc2c[nH]c3ccccc23)C1)N1CCCCCC1` (configuration not stated), the inhibition is 11.1%. Turning to `COc1cc2c(cc1NC(=O)c1ccc(OC)c(OC)c1OC)oc1ccccc12`, the inhibition is -2.6%. On to `Cc1ccc(NC(=O)C2CC(=O)N(CCc3c[nH]c4ccc(Cl)cc34)C2)c(C)c1` (configuration not stated), for which the inhibition was 65% (active). With `COc1ccc(CNc2ccc3c(c2)CCC3)cc1OC`, the inhibition is 62.8% (active). As to `COc1ccccc1C1=NN(C(=O)CN2CCCCC2)C(c2ccc(C)cc2)C1` (configuration not stated), the inhibition was 8.3%. For `Cc1ccc(-c2nc3s/c(=C\c4ccccc4)c(=O)n3n2)cc1`, the inhibition was 7%. Regarding `C=CCN(CC=C)S(=O)(=O)c1ccc(C(=O)Nc2c(C(N)=O)oc3ccccc23)cc1`, the inhibition was 15.2%. `COc1cccc(OC)c1C(=O)Nc1sc2c(c1C(N)=O)CCCC2`: the inhibition was 25.3%. Regarding `O=c1c(Cl)c(N2CCCC2)cnn1-c1ccccc1`, the inhibition was -0.3%. Consider `COc1ccc(-c2nc(SCC(=O)Nc3ccc(OC(F)(F)F)cc3)[nH]c(=O)c2C#N)cc1`, for which the inhibition was 14%. On to `O=[N+]([O-])c1cccc(C=Nc2ccc3nc(-c4cccc(F)c4)oc3c2)c1O`, for which the inhibition is 1%. With `O=C(c1ccc(F)c(F)c1)N1CCN(c2nnc3ccccn23)CC1`, the inhibition is -6.3%. For the molecule `COc1ccccc1NC(=O)CC(C)c1ccccc1` (configuration not stated), the inhibition is -7.2%. In the case of `COCCNC(=O)c1cn2cc(C)ccc2n1`, the inhibition is -7.5%.

With `O=C(CSC1=Nc2ccccc2C2=NC(Cc3ccccc3)C(=O)N12)NC1CCCCC1` (configuration not stated), the inhibition was 39%.

For `O=C(Cn1ncn2nc(-c3ccc(Cl)cc3)cc2c1=O)Nc1ccccc1C(F)(F)F`, the inhibition is -7.9%. `COc1c(S(=O)(=O)Nc2ccc(CC(=O)O)cc2)ccc(Cl)c1Cl`: the inhibition is -3%. With `COc1ccc(-c2coc3c(C)c4oc(=O)c5ccccc5c4cc23)cc1F`, the inhibition is 2%. Take `O=c1[nH]c(CSCCO)nc2c1C1(CCCCC1)Cc1ccccc1-2`: the inhibition is 16.8%. For `C=CS(=O)(=O)N(Cc1nnn(Cc2ccccc2)c1Br)[C@H](C(=O)OC)C(C)C` the value was -13.3%; for `COc1ccc(C(=O)Nc2ccc(-n3nncc3-c3ccccc3)cc2)c(OC)c1`, 31%; for `CC(C)NC(=O)N1CCc2[nH]cnc2C1c1ccccn1` (configuration not stated), 83.5% (active). With `CN(C)c1ccc(C(O)(c2ccccc2)c2ccccc2)cc1`, the inhibition is 76% (active).

As for `O=C(Nc1cccc(C(F)(F)F)c1)C(=O)c1c(O)[nH]c2ccccc12`, the inhibition was 10%. Next, `CCc1ccc(CN2CCC(C(=O)N3CCN(Cc4ccccc4)CC3)CC2)cc1`: 36.4%. Consider `CC(C)c1c(C2CCN(C(=O)c3cccc(F)c3)CC2)noc1N`, for which the inhibition was -1.9%. For `CCOc1ccc(C2Nc3ccc4ncccc4c3C3=C2C(=O)CC(C)(C)C3)cc1` (configuration not stated) the value was 3%. As to `Clc1ncnc2sc3c(c12)CCCCC3`, the inhibition is -7.58%. Take `COc1ccc(CCNC(=O)COc2ccccc2Br)cc1OC`: the inhibition was 1.8% and -8.4%.

Consider `CNC(=O)C1CCN(Cc2cc3ccccc3n2Cc2ccc(F)cc2)CC1`, for which the inhibition was 85.1% (active). Turning to `COc1ccccc1C=C1Oc2cc(C)cc(O)c2C1=O`, the inhibition is -4.4%. As for `N#Cc1cccc(CN2CCC(=O)N([C@H](CO)c3ccccc3)CC2)c1`, the inhibition is 0.1%. Turning to `COCCCN1COc2ccc3c(=O)c(Oc4ccc(OC)cc4)coc3c2C1`, the inhibition was -5.5% and 3.6%. Take `COc1ccccc1-n1c(C)nc2cc(C(=O)NCc3cccnc3)ccc21`: the inhibition was 0%. As to `COc1cc(OC)cc(C(=O)N2CCc3c(c(C(=O)NCc4cccc(C)c4)nn3C)C2)c1`, the inhibition was 40.8%. As for `Cc1cccc(N2CCN(C(=O)CCC3CCCN(C(=O)Nc4ccccc4)C3)CC2)c1C` (configuration not stated), the inhibition is 47%.

For `Cc1cccc(CNC(=O)c2cc(C(C)C)n3nccc3n2)c1`, the inhibition was -134%. Next, `CN(C)CCCn1c(-c2ccc(Cl)cc2)csc1=Nc1ccccc1`: 89% (active).

For the origin of these results see PubChem BioAssay AID1671202 (University of Kansas High Throughput Screening Laboratory, 2021).
